Experimental data: PubChem BioAssay (EPA / NIEHS)
Active and inactive are the calls of the source. Rule for the calls: active = hit-call score of the fitted dose curve at least 0.9, where 1 is the maximum; inactive = score below 0.9.

Tested on: not listed separately
Test: ATG_MRE_CIS: Attagene CIS-FACTORIAL HepG2 Assay for human Metal Responsive Element (MRE) (AID 2282954)
Settings: HepG2 MRE cis-reporter transcription, Attagene multiplex; actives raise or lower the signal
Outline: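 Readout: capillary electrophoresis of 6-FAM-labelled, HpaI-digested RT-PCR reporter products. System: HepG2 cells carrying transient multiplexed cis reporters, dosed 24 h. Analysis: bidirectional fit, DMSO baseline.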
For `N#Cc1cccc(C#N)c1`, the outcome was “inactive”. With `O=C1Nc2ccc(Cl)cc2C(c2ccccc2)=NC1O` (centres undefined) the outcome was “inactive”. With `N#CC(c1ccccc1)c1ccccc1` the outcome was “inactive”. For `C[N+](C)=CCl`, the outcome was “inactive”.

Tested on: not listed separately
Test: ATG_PBREM_CIS: Attagene CIS-FACTORIAL HepG2 Assay for human Phenobarbital-responsive Enhancer Module (PBREM) (AID 2282955)
Settings: HepG2 PBREM cis-reporter, Attagene multiplexed transcription; actives raise or lower the signal
Outline: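 HepG2 cells transiently transfected with multiple cis-regulated reporter transcription units; endogenous factor activity at the PBREM element measured as reporter mRNA 24 h after dosing, via RT-PCR and capillary electrophoresis of fluorescent fragments; bidirectional fitting versus DMSO.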
In the case of `O=C1C(Cl)=C(Cl)C(=O)C(Cl)=C1Cl`, the outcome is reported as “inactive”. In the case of `N#CCCCCC#N`, the outcome is reported as “inactive”. With `COc1cc(OC)c(OC)cc1C=O` the outcome was “inactive”. With `CC(C)c1ccc(O)cc1` the outcome was “inactive”. With `COCC(=O)N(c1c(C)cccc1C)N1CCOC1=O` the outcome was “inactive”. With `CC(C)CCCCCCCOP(=O)(Oc1ccccc1)Oc1ccccc1` the outcome was “inactive”. In the case of `C=COCCCl`, the outcome is reported as “inactive”. For `C=CCN(CC=C)C(=O)C(Cl)Cl`, the outcome was “inactive”. For `CC[N+](=O)[O-]`, the outcome was “inactive”. In the case of `CC(Cc1ccc(C(C)(C)C)cc1)CN1C[C@@H](C)O[C@@H](C)C1` (some centres undefined), the AC50 is reported as 12.8 µM (active). For `O=CNC(N1CCN(C(NC=O)C(Cl)(Cl)Cl)CC1)C(Cl)(Cl)Cl` (centres undefined), the outcome was “inactive”. For `CCC[N+](=O)[O-]`, the outcome was “inactive”. With `CC(C)(O)C#N` the outcome was “inactive”. In the case of `CC(C)C#N`, the outcome is reported as “inactive”. For `S=c1[nH]c2ccccc2[nH]1`, the outcome was “inactive”. For `CCCCCc1cc(O)cc(O)c1`, the outcome was “inactive”. In the case of `c1ccc(Nc2ccc3ccccc3c2)cc1`, the outcome is reported as “inactive”. With `CSc1nc(N=[N+]=[N-])nc(NC(C)C)n1` the outcome was “inactive”. For `CC=Cc1ccc2c(c1)OCO2`, the outcome was “inactive”. With `ClC1=C(Cl)[C@]2(Cl)[C@@H]3[C@@H](Cl)[C@H](Cl)C[C@@H]3[C@@]1(Cl)C2(Cl)Cl` the outcome was “inactive”. With `O=S(=O)(c1ccccc1)c1ccccc1` the outcome was “inactive”. For `CC1(C)C(=O)NC(=O)NC1=O`, the outcome was “inactive”. In the case of `CC(=O)/C=C/c1ccccc1`, the outcome is reported as “inactive”. In the case of `c1ccc(P(c2ccccc2)c2ccccc2)cc1`, the outcome is reported as “inactive”. For `CCOC(=O)COc1ccc(Cl)cc1Cl`, the outcome was “inactive”. With `N#Cc1cccc(C#N)c1` the outcome was “inactive”. For `O=C1Nc2ccc(Cl)cc2C(c2ccccc2)=NC1O` (centres undefined), the outcome was “inactive”. With `N#CC(c1ccccc1)c1ccccc1` the outcome was “inactive”.

Target: Paired box protein Pax-6 (Homo sapiens) (UniProt P26367)
Sequence (P26367 whole entry, looked up): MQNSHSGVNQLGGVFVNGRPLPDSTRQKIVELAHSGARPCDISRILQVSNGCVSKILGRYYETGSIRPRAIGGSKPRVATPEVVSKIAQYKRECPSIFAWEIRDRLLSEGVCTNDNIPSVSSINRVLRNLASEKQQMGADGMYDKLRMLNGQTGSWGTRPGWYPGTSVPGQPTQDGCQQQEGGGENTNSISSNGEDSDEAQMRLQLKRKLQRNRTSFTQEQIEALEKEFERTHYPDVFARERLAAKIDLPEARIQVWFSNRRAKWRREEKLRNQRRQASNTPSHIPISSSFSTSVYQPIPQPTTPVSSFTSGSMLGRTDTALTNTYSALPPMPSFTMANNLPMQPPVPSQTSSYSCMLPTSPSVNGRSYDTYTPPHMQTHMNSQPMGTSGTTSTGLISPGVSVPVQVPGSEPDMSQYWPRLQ
Test: ATG_Pax6_CIS: Attagene CIS-FACTORIAL HepG2 Assay for human Paired Box 6 (PAX6) (AID 2282956)
Settings: HepG2 CIS-FACTORIAL PAX6 reporter transcription, RNA readout; actives raise or lower the signal
Outline: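 Read-out is reporter transcript level, measured by RT-PCR with fluorescent primer extension and capillary electrophoresis after 24 h dosing of transfected HepG2 cells. Activity in either direction fitted relative to DMSO control.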
For `O=C1C(Cl)=C(Cl)C(=O)C(Cl)=C1Cl`, the AC50 was 132 µM (active). For `N#CCCCCC#N`, the outcome was “inactive”. With `CC1CCC(=O)O1` (centres undefined) the outcome was “inactive”. In the case of `COc1cc(OC)c(OC)cc1C=O`, the outcome is reported as “inactive”. With `CC(C)c1ccc(O)cc1` the outcome was “inactive”. With `CC(C)(c1cc(Cl)c(O)c(Cl)c1)c1cc(Cl)c(O)c(Cl)c1` the AC50 was 52.3 µM (active). For `O=C(NCNC(=O)NC1C(=O)NC(=O)N1CO)NC1C(=O)NC(=O)N1CO` (centres undefined), the AC50 was 133 µM (active). For `[N-]=[N+]=CC(=O)OC[C@H](N)C(=O)O`, the outcome was “inactive”. For `CC(C)CCCCCCCOP(=O)(Oc1ccccc1)Oc1ccccc1`, the outcome was “inactive”. For `CCC1CCC(=O)O1` (centres undefined), the outcome was “inactive”. For `C=COCCCl`, the outcome was “inactive”. In the case of `C=CCN(CC=C)C(=O)C(Cl)Cl`, the outcome is reported as “inactive”. With `CC[N+](=O)[O-]` the outcome was “inactive”. With `[Cl-].[Cl-].[Cl-].[Yb+3]` the outcome was “inactive”. For `CC(C)(O)C#N`, the outcome was “inactive”. For `CC(C)C#N`, the outcome was “inactive”. For `S=c1[nH]c2ccccc2[nH]1`, the outcome was “inactive”. In the case of `CCCCCc1cc(O)cc(O)c1`, the AC50 is reported as 146 µM (active). With `CSc1nc(N=[N+]=[N-])nc(NC(C)C)n1` the outcome was “inactive”. In the case of `ClC1=C(Cl)[C@]2(Cl)[C@@H]3[C@@H](Cl)[C@H](Cl)C[C@@H]3[C@@]1(Cl)C2(Cl)Cl`, the outcome is reported as “inactive”. For `O=S(=O)(c1ccccc1)c1ccccc1`, the outcome was “inactive”. In the case of `CCC(C)c1cc(C(C)(C)C)cc(-n2nc3ccccc3n2)c1O` (centres undefined), the outcome is reported as “inactive”. For `CC1(C)C(=O)NC(=O)NC1=O`, the outcome was “inactive”. With `CC(=O)/C=C/c1ccccc1` the AC50 was 69 µM (active). In the case of `CCN(CC)C(=S)S`, the outcome is reported as “inactive”. For `O=C1Nc2ccc(Cl)cc2C(c2ccccc2)=NC1O` (centres undefined), the outcome was “inactive”. With `C[N+](C)=CCl` the outcome was “inactive”.
